Test results from PubChem BioAssay AID1942 (Johns Hopkins Ion Channel Center, 2009).
The campaign covered roughly 2,400 compounds. About 580 (24%) were called active. Only a sample is shown. Unmarked numbers belong to inactive results.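 How the source made its calls: active means activity change at or above the mean plus 3 SD of buffer wells without dofetilide, per plate; inactive means the rest.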

The compounds below were run against Potassium voltage-gated channel subfamily KQT member 2 (Rattus norvegicus) (UniProt O88943) (assay: rat KCNQ2 channel activation by compounds alone, confirmation, counter-screen for hERG block protector project, cell-based, CHO, FluxOR thallium flux (AID 1942;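 further: normalized value minus buffer-control mean plus three SD of buffer wells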)). Details: CHO-KCNQ2 cells, FluxOR thallium flux fluorescence; at 10 µM; hits give high values.
Potassium voltage-gated channel subfamily KQT member 2 (Rattus norvegicus), sequence (O88943 whole entry, looked up): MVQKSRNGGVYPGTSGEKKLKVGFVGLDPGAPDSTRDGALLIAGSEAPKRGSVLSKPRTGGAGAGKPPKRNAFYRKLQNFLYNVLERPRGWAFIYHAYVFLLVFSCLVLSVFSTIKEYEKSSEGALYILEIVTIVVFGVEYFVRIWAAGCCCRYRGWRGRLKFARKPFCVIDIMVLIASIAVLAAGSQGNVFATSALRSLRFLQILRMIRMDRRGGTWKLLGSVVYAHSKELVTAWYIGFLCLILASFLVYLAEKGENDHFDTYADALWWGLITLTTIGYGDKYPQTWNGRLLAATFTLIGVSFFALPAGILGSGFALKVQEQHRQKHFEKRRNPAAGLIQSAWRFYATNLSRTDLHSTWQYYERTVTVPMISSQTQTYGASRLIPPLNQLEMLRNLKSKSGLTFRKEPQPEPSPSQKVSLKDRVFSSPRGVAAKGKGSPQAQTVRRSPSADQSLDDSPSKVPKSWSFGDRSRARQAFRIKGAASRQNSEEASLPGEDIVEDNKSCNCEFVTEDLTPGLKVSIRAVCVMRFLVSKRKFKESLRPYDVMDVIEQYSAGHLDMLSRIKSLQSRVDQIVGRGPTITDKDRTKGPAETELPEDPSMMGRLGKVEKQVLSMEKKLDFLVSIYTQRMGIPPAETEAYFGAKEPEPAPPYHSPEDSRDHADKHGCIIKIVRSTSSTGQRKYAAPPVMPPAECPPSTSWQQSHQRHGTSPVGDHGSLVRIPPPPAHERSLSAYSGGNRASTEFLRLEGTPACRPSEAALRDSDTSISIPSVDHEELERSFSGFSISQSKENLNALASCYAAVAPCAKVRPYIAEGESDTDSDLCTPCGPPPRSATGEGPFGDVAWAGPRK

Structure (SMILES) | activity change, less the hit threshold
Cc1ccc(CNC(=O)C2=CCN(S(=O)(=O)c3ccc(C)cc3)CC2)cc1 | -15.1%
CCOc1cc(-n2ncc(C#N)c2N)nc(SC)n1 | -21.7%
CC1=Nc2ccc(C)cc2/C1=C/c1c(N)n2c(S(=O)(=O)C(C)C)nsc2nc1=O | -27%
Nc1nnc(SCC(=O)OCc2ccc(F)cc2)s1 | -16.7%
Cn1cc(/C=C2\SC(=O)NC2=S)c2ccccc21 | -17.7%
CSc1nsc(SCC(=O)Nc2ccccc2C(=O)O)n1 | -13%
Cc1ccc(NS(=O)(=O)c2cn(C)c(=O)n(C)c2=O)c(C)c1 | -0.5%
COc1cccc(NC(=O)c2cncs2)c1 | -22.6%
CCCOc1ccc(OC(=O)c2ccc(Br)o2)cc1 | 6.3% (active)
C/C(=N\NC(=O)c1ccc(NS(=O)(=O)c2cccs2)cc1)c1ccc2c(c1)OCO2 | -25.3%
O=C(Cn1cncn1)c1ccccc1Br | -24%
COc1cc(OC)cc(C(=O)NC(=S)N2CCCCCC2)c1 | -13.9%
S=c1nc(Cc2ccccc2)[nH]c2ccccc12 | 76.9% (active)
O=C(NN1C(=O)C2C(c3ccccc3)C=CC(c3ccccc3)C2C1=O)c1cccc(Br)c1 (centres undefined) | -3.8%
Cc1ccc(-n2c(=S)[nH]c3sc4c(c3c2=O)CCC4)cc1 | 0.2% (active)
Cc1ccc(Cn2nnc3c(=O)n(CC(=O)N4CCCc5ccccc54)cnc32)cc1 | -14.8%
CC(C)C(NC(=O)c1ccccc1)C(=O)N/N=C\c1ccco1 (centres undefined) | -20.2%
O=[N+]([O-])c1ccccc1OCCNCc1ccccc1 | -14.6%
CCCCSc1nnc(CCC)n1N | -8.4%
Cn1ncc2c(O/N=C(\N)c3ccc(C(F)(F)F)cc3)ncnc21 | -7.2%
COC(=O)c1ccccc1NC(=O)C1CCCN(S(C)(=O)=O)C1 (centres undefined) | -18.8%
COc1ccc(N(CC(=O)N2CCN(Cc3ccccc3)CC2)S(C)(=O)=O)cc1 | -25.7%

Structure (SMILES) | activity change, less the hit threshold
CCOC(=O)c1sc(NC(=S)NC(=O)c2ccccc2)nc1C | -3.4%
Cc1cc(C(=O)CCC(=O)NC(C)c2ccc(S(N)(=O)=O)cc2)c(C)s1 (centres undefined) | -10%
Cc1cnc(C(=O)Nc2nccs2)cn1 | -18.4%
CC(C)(C)c1ccc(C(=O)NC(=S)N2CCCCCC2)cc1 | 18.8% (active)
Cc1sc2ncnc(SCC(=O)c3ccc(O)cc3O)c2c1C | 2.9% (active)
O=[N+]([O-])c1ccc(CSc2nnc(SCc3ccc(Cl)cc3)s2)cc1 | -10.9%
O=C(NC(=S)N1CCN(c2nc(-c3ccccc3)cs2)CC1)c1cncc(Br)c1 | 45.1% (active)
O=C(NCC1CCCO1)c1ccc2c(=O)n(Cc3ccco3)c(SCC(=O)N3CCCC3)nc2c1 (centres undefined) | 3.2% (active)
CC1=NN(C(=O)c2cc(C)nn2C)C(O)(C(F)(F)F)C1 (centres undefined) | -11.2%
COc1ccc(N2CCN(C(=O)c3ccc(-c4ccccc4)cc3)CC2)cc1 | -20%
CCOc1ccc(-c2cccc(NC(=O)c3ccc(Br)o3)c2)nn1 | -30.4%
O=S(=O)(NCc1ccc(Cl)cc1Cl)c1ccc(N2CCOCC2)nc1 | -15%
C=CCn1c(=S)[nH]c2scc(-c3ccc(C)o3)c2c1=O | 80.3% (active)
O=C(CSc1nc2ccc(NC(=O)c3ccccc3C(=O)O)cc2s1)Nc1c(Cl)cccc1Cl | -7.3%
CCOC(=O)c1c(N2C(=O)Nc3ccccc3N2O)n[nH]c1-c1cccc(Cl)c1 | -9.4%
S=c1[nH]nc(-c2ccc(Cl)cc2)n1Cc1ccccc1 | -30.3%
CCOC(=S)NC(=O)c1sc2ccccc2c1Cl | 51.3% (active)
CN(CC(=O)Nc1nc2ccccc2s1)S(=O)(=O)c1ccc(Cl)cc1 | -27%
Cc1ccc2[nH]c(C(=O)O)c(-c3ccccc3)c2c1 | -8.1%
CCC1(C)Cc2c(sc3nc(SC)[nH]c(=S)c23)CO1 (centres undefined) | 101% (active)
O=C(NCCOC(=O)c1ccc([N+](=O)[O-])cc1)c1cccnc1 | -12.2%
c1ccc(-c2ccnc3nc(N4CCN(c5ccccc5)CC4)nn23)cc1 | -26.3%

Structure (SMILES) | activity change, less the hit threshold
COc1ccc(CCNC(=O)C(=O)Nc2ccc3c(c2)OCO3)cc1OC | -19%
CCOC(=O)N1CCN(C(=O)c2ccc(Cl)c(S(=O)(=O)Nc3ccccc3)c2)CC1 | -3.5%
Fc1ccccc1N1CCN(c2cnc3ccccc3n2)CC1 | -14.5%
O=[N+]([O-])c1ccc(S(=O)(=O)Nc2ccc(S(=O)(=O)N3CCCC3)cc2)cc1 | -23.3%
CCOC(=O)/C(C)=N/NC(=O)c1ccc([N+](=O)[O-])cc1 | 16.8% (active)
CCCCCC(=O)NNC(=S)NC(=O)c1ccc([N+](=O)[O-])cc1 | -31.9%
CCOC(=O)c1c(C)cccc1OCC(N)=O | -12.7%
Cn1cc(CCC(=O)N2CCCC(Nc3ccc(F)cc3)C2)cn1 (centres undefined) | -23.8%
CCOC(=O)C(=CNc1ccc(OC)cc1[N+](=O)[O-])C(=O)OCC | -13.9%
COc1ccc2c(c1)O[C@@H](c1cccc(C(F)(F)F)c1)[C@H](OC(=O)NCCc1ccc(OC)c(OC)c1)C2=O | -11%
CCOC(=O)c1c(C)[nH]c(=S)c(C#N)c1-c1ccc(Cl)cc1 | 5.2% (active)
CSc1ccc(C2NN=C(c3ccccc3)S2)cc1 (centres undefined) | -15.8%
COc1cccc(C(=O)NNC(=O)C(=O)Nc2cccc3ccccc23)c1 | 59.7% (active)
CCOC(=O)C1CCCCN1Cc1ccc(F)cc1 (centres undefined) | 4.5% (active)
CCC(NS(=O)(=O)c1ccc(OC)cc1)C(=O)O (centres undefined) | -16.1%
CCc1noc(C)c1C(=O)N1CCCC(N2CCN(c3ccccc3F)CC2)C1 (centres undefined) | -14.7%
CC1CCN(c2ccc3c(c2)S(=O)(=O)c2ccccc2C3=O)CC1 | -25.4%
CC(=O)C1=C(O)C(=O)N(c2cccnc2)C1c1ccc(Cl)cc1 (centres undefined) | -25.8%
COc1cccc2sc(Nc3nnc(-c4ccc(F)cc4)o3)nc12 | 45.4% (active)
Cc1nn(CC(=O)Nc2ccc(C(=O)N3CCCC3)cc2)c(=O)c2ccccc12 | 11.5% (active)
